Source: PubChem BioAssay (National Center for Advancing Translational Sciences (NCATS))
Marburg entry inh – qHTS for inhibitors of binding or entry into cells for Marburg Virus; Potency, µM (titrated, usually from 37.8 µM), actives largely listed as inhibitors; actives 1.8% (n = 300,000); Marburg virus pseudotyped entry inhibition, cell reporter; calls by dose curve; tested in HEK293 cells
Lassa entry inh – qHTS for Inhibitors of binding or entry into cells for Lassa Virus | Potency, µM (highest dose often 37.9 µM), actives largely listed as inhibitors | actives 1.2% (n = 300,000) | Lassa virus pseudotype entry inhibition, cell reporter | AID 540256, 2011; calls by dose curve; tested in HEK293 cells; also: nearly all actives have a fitted effect of over 50% in size
SARS PLP yeast – qHTS of Yeast-based Assay for SARS-CoV PLP. S. cerevisiae expressing SARS-CoV PLpro, growth rescue. Potency, µM (doses to about 32.9 µM), hits mostly activators. actives 0.19% (n = 330,000). AID 485353, 2010; calls by dose curve; also: nearly all actives have a fitted effect of over 55% in size
HCV inhibitor – qHTS Assay for Inhibitors of Hepatitis C Virus (HCV); Huh7.5.1 HCVcc-Cre infection, luciferase reporter, 44 h; actives 3.4% (n = 340,000); Potency, µM (highest dose often 41.8 µM), actives largely listed as inhibitors; active = well fitted inhibition curve with a large enough effect; inconclusive = small, poorly fitted or top-dose-only effect, or another doubt; inactive = no such curve, though single readings can be large or run the other way
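Antiviral activity was scored by luciferase reporter output from cells infected with HCVcc-Cre (~0.5 moi) in presence of compound, 44 h infection period, cells seeded 1,000/well 4 h prior.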
FMDV inh – High Throughput Screening for Foot and Mouth Disease Virus Antivirals | FMDV antiviral cell-based qHTS | Potency, µM (top dose mostly 57.9 µM), hits mostly inhibitors | actives 1.2% (n = 410,000); calls by dose curve; tested in HEK293T cells; also: read-out not given here; nearly all actives have a fitted effect of over 45% in size
HCMV antiviral – qHTS Assay for inhibitors of the human cytomegalovirus (HCMV); actives 4.5% (n = 410,000); HFF cells, HCMV-luciferase reporter, 72 h; stronger effect = lower value; AID 1259415, 2018; activity change, negative = inhibition, % at 57.5 µM; in the data active = activity change below about -60%; inconclusive = no clear call, values can overlap the other calls; inactive = above about -39%
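HFF cells seeded 16 h at 37C, treated with compounds, infected with luciferase-reporter HCMV at MOI 1 PFU/cell; luciferase read at 72 h post infection, normalized to buffer-only and Salinomycin controls.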
Hits are given with their value; - = inactive; ? = inconclusive; . = no result given; ! = not active in a repeat; [ ] = dose if it differs, or a comment. Sampled rows, rich in hits. Any-hit rate of the full collection: about 8%.

SMILES	Marburg entry inh	Lassa entry inh	SARS PLP yeast	HCV inhibitor	FMDV inh	HCMV antiviral
Cc1cc(C(=O)CSc2nc3ccccc3o2)c(C)n1CC1CCCO1 (stereo unspecified)	?	?	-	?	?	-70
O=c1[nH]cnc2c1c(-c1ccccc1)cn2-c1ccccc1	.	.	-	-	-	-
O=C(Nc1ccc(O)cc1)c1ccc(NC(=O)C2CCCO2)cc1 (stereo unspecified)	.	.	-	-	-	-63
COc1cccc(Cn2ncc3c4sc(B(O)O)cc4n(C)c3c2=O)c1	.	.	-	.	.	.
COC(=O)/C=c1/sc2nc3ccccc3n2c1=O	-	?	-	-	-	-
O=C1c2ccccc2C(=O)C1(CO)c1ccc(OC(F)F)cc1	.	.	-	?	-	-
CCOc1cc(-c2nc(-c3ccccc3)c(-c3cc([N+](=O)[O-])ccc3C)[nH]2)ccc1O	?	-	.	?	?	-82
CC(C)(C)c1ccc(Cn2c(=O)cnc3ccccc32)cc1	?	10µM	-	?	13µM	-81
CC(C)CCn1c(=O)c2ccccc2n2c(CN3CCCC3)nnc12	-	-	-	-	-	-
CC(=O)c1c(C)[nH]c(C(=O)OCC(=O)Nc2ccc(Cl)c(S(=O)(=O)N(C)C)c2)c1C	.	.	-	3.98µM	28.2µM	-
COc1ccccc1Nc1nn2c(=O)c3ccc(C(=O)NCCc4ccccc4)cc3nc2s1	.	?	.	.	?	-99
CC(C)c1ccc(N2C(=O)NC(=O)/C(=C\C=C\c3ccco3)C2=O)cc1	?	?	-	?	?	-95
Cc1ccc(CNS(=O)(=O)c2cnc(N)nc2)cc1	.	-	.	.	-	-
COC(=O)NC(=C(Cl)Cl)S(=O)(=O)c1ccccc1	?	13µM	.	11µM	28µM	-
CCc1c(C)sc2c1CCN(Cc1ccc(C#N)cc1)C2c1ccccc1 (stereo unspecified)	.	?	.	.	-	-
CCCCCCNc1c([N+](=O)[O-])cc(C)cc1[N+](=O)[O-]	-	-	.	-	-	-69
COc1ccc2c(c1)-c1nc(N)sc1CC2	-	-	-	?	-	?
Cc1ccc2[nH]c(=O)c3cc(C(=O)N(CCCOC(C)C)Cc4ccco4)sc3c2c1	10µM	.	-	?	?	?
CCCCCCCCCCCCCCCC(=O)N[C@@H](COP(=O)(O)O)C(=O)O	.	.	.	.	-[6.7 µM]	.
COc1cccc(N2CCN(C(=O)C3CCCN(S(=O)(=O)c4ccc5c(c4)oc(=O)n5C)C3)CC2)c1 (stereo unspecified)	-	-	-	13µM	?	-79!
CCCN1C(=O)C2(c3ccccc31)c1c(oc3cc(C)c(C)cc3c1=O)C(=O)N2CCCOC (stereo unspecified)	?	-	.	.	-	-
Cc1ccc(S(=O)(=O)N2CCCCC2C(=O)Nc2ccc(N(C)C)cc2)cc1 (stereo unspecified)	-	-	-	?	-	-
COc1ccccc1-c1noc(-c2ccccc2C(=O)Nc2cccnc2)n1	-	-	-	11µM	-	-
Cc1ccc(-c2nnc(SCc3nc4ccccc4[nH]3)n2Cc2ccco2)cc1	?	-	-	-	-	-
O=C(CCN1CCN(c2ccccc2)CC1)N/N=C/c1ccccc1OC(F)F	?	?	-	?	-	-
SMILES	Marburg entry inh	Lassa entry inh	SARS PLP yeast	HCV inhibitor	FMDV inh	HCMV antiviral
O=C(Nc1ccccc1)N1CC2(CCN(C(=O)c3cccc(F)c3)CC2)C1	.	.	.	.	-	.
Fc1ccc(-c2nc3c(-c4ccc(Cl)cc4)cnn3cc2CCN2CCOCC2)cc1	?	?	-	-	-	?
COC(=O)CSc1nnc(-c2cccc(O)c2)o1	.	-	.	.	-	-64.7
O=[N+]([O-])c1ccc(N/N=C/c2cccc(O)c2O)c(S(=O)(=O)N2CCOCC2)c1	.	.	-	2.82µM	?	-
Fc1cccc(-n2cc(-c3ccccc3)c3c(=S)nc[nH]c32)c1	.	.	?	?	-	?
COc1ccc(OCCN2CCC(C(=O)NC(c3ccccc3)c3ccc4ccccc4n3)CC2)cc1 (stereo unspecified)	.	.	.	.	-	.
CCN1/C(=C(\O)c2ccccc2)C(=O)c2ccccc2S1(=O)=O	?	-	-	-	-	-87.6
Cc1cc(NC(=O)CSc2nnc(-c3cccc(F)c3)n2N)no1	.	.	-	-	-	-
CCOC(=O)c1ccccc1OCc1cc(/C=N/n2cnnc2)ccc1OC	0.1µM	-	?	-	?	-
COc1ccc(CN2C(=O)C(NC(=O)c3ccc(C)cc3)(C(F)(F)F)N=C2c2ccccc2)cc1 (stereo unspecified)	-	-	.	.	-	-
CCc1[nH]nc(C(=O)NC2CCCc3c2cnn3-c2cc(C)cc(C)c2)c1C (stereo unspecified)	3.5µM	?	-	-	-	?
Cc1cccc(NC(=O)CSc2nnc(N)s2)c1	.	-	.	.	-	-
Cc1ccc(OCCSc2ncccn2)c(C)c1	?	10µM	-	-	-	-
CN(C)CCSc1nc(O)c(-c2ccccc2)c(=O)n1-c1ccccc1	-	-	-	-	-	-
COCC(C)NCc1cc2ccc(OC)cc2nc1N1CCN(c2ccc(F)cc2)CC1 (stereo unspecified)	.	.	.	.	-	.
Cc1cc(-n2c(SCC(=O)Nc3ccc(Br)cc3)nc3n[nH]c(C)c3c2=N)ccc1Cl	.	.	-	-	-	-75
CN1CCC(C(=O)Nc2n[nH]c3nc(-c4ccc(O)cc4)c(Br)cc23)CC1	.	20µM	.	.	.	.
COc1ccc(S(=O)(=O)N2CCCCC2)cc1NC(=O)C1CSC2(C)CCC(=O)N12 (stereo unspecified)	.	.	-	-	-	.
CCC(C(=O)OCC(=O)Nc1ccc(Cl)c(S(=O)(=O)N(C)C)c1)c1ccccc1 (stereo unspecified)	11.2µM	?	-	-	?	?
CN1CCN(C(=O)CCN2C(=O)/C(=C\c3ccc(F)cc3)SC2=S)CC1	-	?	-	?	?	-
CCOC(=O)c1ccc(NC(=O)CC[C@@H](CC)C(=O)O)cc1	-	.	.	.	.	.
COc1ccc2c(c1)Sc1ccccc1N2CCN(C)C	11µM	?	-	?	-	.
CC(C)Cn1c(SCC(=O)N2CC(=O)Nc3ccccc32)nc2ccccc21	?	-	-	-	-	-
CCCC1CC(CSC(=N)N)OC1=O (stereo unspecified)	?	-	14.1µM	-	-	-
